6 compounds from ChEMBL document CHEMBL1961873, “Compounds: GSK PKIS; Assays: Nanosyn kinase panel” (2012) can be followed below.

As a reminder, the inhibition is the drop in the measured response relative to a control, in per cent.

Experiment [1] addresses Tyrosine-protein kinase Fyn (Homo sapiens) (UniProt P06241). The settings on record: at 1 µM.
Experiment [2] concerns the target Tyrosine-protein kinase HCK (Homo sapiens) (UniProt P08631). The conditions noted are these: at 0.1 µM.
The target is the same in experiment [3]. The conditions noted are these: at 1 µM.
In experiment [4] the target is Insulin-like growth factor 1 receptor (Homo sapiens) (UniProt P08069). The settings on record: at 0.1 µM.
Insulin-like growth factor 1 receptor (Homo sapiens), sequence (P08069 31-736 limits assumed): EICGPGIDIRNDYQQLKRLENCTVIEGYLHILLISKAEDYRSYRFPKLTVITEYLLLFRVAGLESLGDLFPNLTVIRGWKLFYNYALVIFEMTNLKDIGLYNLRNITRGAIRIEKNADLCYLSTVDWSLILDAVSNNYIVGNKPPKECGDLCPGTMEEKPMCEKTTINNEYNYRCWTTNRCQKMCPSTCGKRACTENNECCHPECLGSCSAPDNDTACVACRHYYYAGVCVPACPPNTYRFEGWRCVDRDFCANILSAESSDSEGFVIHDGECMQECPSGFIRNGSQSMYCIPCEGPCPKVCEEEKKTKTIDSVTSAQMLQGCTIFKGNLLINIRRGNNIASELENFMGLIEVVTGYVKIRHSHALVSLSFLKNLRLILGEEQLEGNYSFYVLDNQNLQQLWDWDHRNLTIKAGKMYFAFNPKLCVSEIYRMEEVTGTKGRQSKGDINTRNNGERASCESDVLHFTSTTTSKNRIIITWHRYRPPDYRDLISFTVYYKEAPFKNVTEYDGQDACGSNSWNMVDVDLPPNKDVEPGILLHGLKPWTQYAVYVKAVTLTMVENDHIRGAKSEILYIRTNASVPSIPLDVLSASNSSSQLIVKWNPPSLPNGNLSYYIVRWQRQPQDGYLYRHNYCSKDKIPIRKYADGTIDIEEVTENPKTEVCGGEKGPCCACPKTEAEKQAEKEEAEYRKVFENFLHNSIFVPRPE
Insulin-like growth factor 1 receptor (Homo sapiens), sequence (P08069 741-1367 limits assumed): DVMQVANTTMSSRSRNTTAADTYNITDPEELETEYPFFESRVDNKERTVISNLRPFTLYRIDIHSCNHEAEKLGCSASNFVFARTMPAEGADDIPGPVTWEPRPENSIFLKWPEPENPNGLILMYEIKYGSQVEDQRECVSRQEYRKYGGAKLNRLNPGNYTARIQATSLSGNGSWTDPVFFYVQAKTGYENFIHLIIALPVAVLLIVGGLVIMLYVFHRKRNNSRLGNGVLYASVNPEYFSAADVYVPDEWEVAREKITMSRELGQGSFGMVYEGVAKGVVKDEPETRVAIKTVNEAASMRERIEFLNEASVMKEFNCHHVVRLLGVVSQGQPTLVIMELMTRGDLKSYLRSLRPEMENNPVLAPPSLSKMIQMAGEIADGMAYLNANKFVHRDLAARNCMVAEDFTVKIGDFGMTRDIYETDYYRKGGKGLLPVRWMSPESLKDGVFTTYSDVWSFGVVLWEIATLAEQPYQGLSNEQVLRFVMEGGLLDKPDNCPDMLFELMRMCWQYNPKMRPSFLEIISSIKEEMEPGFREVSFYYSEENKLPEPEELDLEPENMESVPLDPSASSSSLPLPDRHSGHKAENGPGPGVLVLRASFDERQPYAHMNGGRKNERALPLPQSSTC
The target is the same in experiment [5]. The settings on record: at 1 µM.
Experiment [6] has as its target Insulin receptor (Homo sapiens) (UniProt P06213). The settings on record: at 0.1 µM.
Experiment [7] has the same target. The conditions noted are these: at 1 µM.
Experiment [8] addresses Insulin receptor-related protein (Homo sapiens) (UniProt P14616). The settings on record: at 0.1 µM.
Experiment [9] has the same target. The conditions noted are these: at 1 µM.
For experiment [10], the target named is T1, Tyrosine-protein kinase ITK/TSK (Homo sapiens) (UniProt Q08881).
T1 sequence (whole entry): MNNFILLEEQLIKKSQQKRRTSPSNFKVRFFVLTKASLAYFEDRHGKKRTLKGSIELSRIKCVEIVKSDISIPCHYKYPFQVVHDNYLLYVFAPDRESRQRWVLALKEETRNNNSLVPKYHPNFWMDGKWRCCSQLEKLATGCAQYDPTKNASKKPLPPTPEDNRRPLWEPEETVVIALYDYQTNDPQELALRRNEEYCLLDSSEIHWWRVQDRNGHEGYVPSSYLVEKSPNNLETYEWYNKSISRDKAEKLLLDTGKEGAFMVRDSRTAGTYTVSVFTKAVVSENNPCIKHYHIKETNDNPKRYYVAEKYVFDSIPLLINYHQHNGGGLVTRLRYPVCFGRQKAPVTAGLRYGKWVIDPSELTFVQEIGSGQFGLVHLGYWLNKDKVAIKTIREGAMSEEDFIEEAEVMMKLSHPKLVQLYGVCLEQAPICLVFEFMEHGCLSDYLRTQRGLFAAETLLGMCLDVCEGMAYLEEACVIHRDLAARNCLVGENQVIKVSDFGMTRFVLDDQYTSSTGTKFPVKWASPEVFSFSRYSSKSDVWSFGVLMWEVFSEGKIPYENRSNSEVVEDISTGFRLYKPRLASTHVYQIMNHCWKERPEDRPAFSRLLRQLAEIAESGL
The conditions noted are these: at 0.1 µM.

Experiment [11] has as its target T1, Tyrosine-protein kinase ITK/TSK (Homo sapiens). The settings on record: at 1 µM.
The target in experiment [12] is Tyrosine-protein kinase JAK1 (Homo sapiens) (UniProt P23458). The settings on record: at 0.1 µM.
For experiment [13] the target is unchanged. The settings on record: at 1 µM.
Experiment [14] has as its target Tyrosine-protein kinase JAK2 (Homo sapiens) (UniProt O60674). The settings on record: at 0.1 µM.
Experiment [15] shares this target. The settings on record: at 1 µM.
Experiment [16] has as its target T2, Tyrosine-protein kinase JAK3 (Homo sapiens) (UniProt P52333).
T2 sequence (whole entry): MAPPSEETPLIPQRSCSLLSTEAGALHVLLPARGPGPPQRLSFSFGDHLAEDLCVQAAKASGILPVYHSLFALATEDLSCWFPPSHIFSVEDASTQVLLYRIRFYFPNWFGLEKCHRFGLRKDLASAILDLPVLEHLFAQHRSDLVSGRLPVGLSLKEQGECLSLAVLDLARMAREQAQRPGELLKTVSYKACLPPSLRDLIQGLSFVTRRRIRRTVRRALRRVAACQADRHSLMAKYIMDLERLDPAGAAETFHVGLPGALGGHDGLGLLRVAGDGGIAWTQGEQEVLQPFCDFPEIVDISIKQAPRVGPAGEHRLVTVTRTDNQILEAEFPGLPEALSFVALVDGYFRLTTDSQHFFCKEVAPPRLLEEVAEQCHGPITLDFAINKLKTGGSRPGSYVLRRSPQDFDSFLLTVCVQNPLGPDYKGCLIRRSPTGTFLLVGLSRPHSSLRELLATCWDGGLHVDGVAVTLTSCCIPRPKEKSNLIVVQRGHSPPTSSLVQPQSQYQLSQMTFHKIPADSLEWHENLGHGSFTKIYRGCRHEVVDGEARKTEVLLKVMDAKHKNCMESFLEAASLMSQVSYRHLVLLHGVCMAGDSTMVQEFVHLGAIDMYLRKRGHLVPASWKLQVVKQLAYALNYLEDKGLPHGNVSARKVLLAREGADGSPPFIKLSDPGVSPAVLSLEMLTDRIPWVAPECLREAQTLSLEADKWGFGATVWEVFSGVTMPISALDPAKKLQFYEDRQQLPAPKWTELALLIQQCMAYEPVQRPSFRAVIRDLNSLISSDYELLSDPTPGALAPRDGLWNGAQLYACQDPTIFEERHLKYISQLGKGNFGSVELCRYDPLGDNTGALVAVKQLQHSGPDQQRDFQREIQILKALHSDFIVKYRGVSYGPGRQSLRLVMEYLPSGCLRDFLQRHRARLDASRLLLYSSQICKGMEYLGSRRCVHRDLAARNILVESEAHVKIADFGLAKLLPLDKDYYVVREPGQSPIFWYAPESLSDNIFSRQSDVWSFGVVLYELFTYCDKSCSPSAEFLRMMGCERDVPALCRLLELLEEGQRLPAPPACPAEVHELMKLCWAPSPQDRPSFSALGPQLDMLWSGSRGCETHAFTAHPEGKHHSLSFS
The settings on record: at 0.1 µM.

Experiment [17] addresses T2, Tyrosine-protein kinase JAK3 (Homo sapiens). The settings on record: at 1 µM.
The target in experiment [18] is Vascular endothelial growth factor receptor 2 (Homo sapiens) (UniProt P35968). The conditions noted are these: at 0.1 µM.
Vascular endothelial growth factor receptor 2 (Homo sapiens), sequence (P35968 whole entry): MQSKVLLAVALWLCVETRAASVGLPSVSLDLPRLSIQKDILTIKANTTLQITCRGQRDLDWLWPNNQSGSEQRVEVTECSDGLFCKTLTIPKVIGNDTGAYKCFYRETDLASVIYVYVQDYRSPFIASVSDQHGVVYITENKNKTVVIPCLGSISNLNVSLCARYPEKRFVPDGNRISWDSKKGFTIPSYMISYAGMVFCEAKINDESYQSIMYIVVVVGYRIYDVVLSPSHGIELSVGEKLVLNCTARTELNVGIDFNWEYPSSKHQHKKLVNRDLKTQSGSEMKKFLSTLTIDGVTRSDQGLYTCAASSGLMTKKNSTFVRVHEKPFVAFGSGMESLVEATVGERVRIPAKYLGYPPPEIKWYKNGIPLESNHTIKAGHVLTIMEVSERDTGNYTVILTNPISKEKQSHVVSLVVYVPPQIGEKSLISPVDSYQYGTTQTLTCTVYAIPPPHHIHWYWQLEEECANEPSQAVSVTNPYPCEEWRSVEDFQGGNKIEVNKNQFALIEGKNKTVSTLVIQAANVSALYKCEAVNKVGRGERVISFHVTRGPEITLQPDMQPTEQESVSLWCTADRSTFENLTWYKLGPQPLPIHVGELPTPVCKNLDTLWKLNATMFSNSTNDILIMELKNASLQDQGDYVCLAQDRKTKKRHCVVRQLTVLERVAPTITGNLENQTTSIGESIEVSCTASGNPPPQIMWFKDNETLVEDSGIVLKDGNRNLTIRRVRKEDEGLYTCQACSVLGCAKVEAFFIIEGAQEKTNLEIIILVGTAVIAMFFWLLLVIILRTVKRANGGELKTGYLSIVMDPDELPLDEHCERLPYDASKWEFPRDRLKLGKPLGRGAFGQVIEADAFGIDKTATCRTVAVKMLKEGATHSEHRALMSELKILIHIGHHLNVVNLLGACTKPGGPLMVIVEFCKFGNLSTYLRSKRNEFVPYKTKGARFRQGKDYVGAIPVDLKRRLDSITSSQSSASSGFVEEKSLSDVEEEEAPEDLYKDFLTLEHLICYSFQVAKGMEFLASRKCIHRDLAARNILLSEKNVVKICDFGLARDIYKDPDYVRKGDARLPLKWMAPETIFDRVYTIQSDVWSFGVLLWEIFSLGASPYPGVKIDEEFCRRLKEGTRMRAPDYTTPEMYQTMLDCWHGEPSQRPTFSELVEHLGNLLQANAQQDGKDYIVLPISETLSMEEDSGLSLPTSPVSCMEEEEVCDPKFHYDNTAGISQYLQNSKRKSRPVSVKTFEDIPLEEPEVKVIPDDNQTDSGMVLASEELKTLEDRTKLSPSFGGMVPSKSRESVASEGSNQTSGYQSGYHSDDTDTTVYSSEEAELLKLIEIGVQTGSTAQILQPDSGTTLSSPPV
For experiment [19] the target is unchanged. The conditions noted are these: at 1 µM.
In experiment [20] the target is Mast/stem cell growth factor receptor Kit (Homo sapiens) (UniProt P10721). The conditions noted are these: at 0.1 µM.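 Note: values are mean inhibition of KIT, from the GSK PKIS dataset.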
Mast/stem cell growth factor receptor Kit (Homo sapiens), sequence (P10721 whole entry): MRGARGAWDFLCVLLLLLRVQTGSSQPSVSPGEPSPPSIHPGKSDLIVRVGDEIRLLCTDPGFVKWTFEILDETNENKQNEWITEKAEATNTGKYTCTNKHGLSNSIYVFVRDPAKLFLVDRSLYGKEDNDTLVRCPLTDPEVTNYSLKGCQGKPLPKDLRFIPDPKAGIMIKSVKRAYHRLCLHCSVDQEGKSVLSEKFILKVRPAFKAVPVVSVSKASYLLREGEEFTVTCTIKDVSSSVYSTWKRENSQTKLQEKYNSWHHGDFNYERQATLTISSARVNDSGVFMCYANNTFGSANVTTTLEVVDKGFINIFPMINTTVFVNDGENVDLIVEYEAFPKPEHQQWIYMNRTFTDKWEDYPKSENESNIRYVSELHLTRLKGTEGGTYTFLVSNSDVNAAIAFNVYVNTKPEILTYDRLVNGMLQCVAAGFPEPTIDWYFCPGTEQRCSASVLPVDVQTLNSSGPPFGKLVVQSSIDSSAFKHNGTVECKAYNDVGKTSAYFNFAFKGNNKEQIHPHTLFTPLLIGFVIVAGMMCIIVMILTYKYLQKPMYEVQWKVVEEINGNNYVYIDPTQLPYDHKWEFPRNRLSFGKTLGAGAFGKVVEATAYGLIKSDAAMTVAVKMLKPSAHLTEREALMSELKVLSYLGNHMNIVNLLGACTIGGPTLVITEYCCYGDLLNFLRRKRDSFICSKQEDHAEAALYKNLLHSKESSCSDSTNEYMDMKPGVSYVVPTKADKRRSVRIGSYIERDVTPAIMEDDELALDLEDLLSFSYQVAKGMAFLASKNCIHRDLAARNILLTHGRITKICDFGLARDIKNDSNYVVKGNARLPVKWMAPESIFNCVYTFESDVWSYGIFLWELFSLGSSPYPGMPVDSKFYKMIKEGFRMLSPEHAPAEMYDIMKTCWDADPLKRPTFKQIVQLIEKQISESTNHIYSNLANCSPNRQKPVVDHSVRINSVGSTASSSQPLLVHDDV

Tyrosine-protein kinase Fyn (Homo sapiens), sequence (P06241 2-537 limits assumed): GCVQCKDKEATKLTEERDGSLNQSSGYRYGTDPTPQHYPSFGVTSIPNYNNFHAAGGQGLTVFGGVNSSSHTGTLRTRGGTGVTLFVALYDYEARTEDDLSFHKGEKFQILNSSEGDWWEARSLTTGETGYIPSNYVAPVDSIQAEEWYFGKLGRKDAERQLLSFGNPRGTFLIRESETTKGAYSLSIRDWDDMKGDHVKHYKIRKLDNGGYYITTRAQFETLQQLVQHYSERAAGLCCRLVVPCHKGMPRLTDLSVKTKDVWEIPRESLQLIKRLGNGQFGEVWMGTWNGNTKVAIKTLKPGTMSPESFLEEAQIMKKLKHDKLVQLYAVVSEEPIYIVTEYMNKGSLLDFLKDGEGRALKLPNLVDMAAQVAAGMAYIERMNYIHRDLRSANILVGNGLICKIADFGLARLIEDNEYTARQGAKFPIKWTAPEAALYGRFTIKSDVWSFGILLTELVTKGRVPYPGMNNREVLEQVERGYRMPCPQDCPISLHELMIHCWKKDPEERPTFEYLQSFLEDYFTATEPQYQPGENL
Tyrosine-protein kinase HCK (Homo sapiens), sequence (P08631 2-526 limits assumed): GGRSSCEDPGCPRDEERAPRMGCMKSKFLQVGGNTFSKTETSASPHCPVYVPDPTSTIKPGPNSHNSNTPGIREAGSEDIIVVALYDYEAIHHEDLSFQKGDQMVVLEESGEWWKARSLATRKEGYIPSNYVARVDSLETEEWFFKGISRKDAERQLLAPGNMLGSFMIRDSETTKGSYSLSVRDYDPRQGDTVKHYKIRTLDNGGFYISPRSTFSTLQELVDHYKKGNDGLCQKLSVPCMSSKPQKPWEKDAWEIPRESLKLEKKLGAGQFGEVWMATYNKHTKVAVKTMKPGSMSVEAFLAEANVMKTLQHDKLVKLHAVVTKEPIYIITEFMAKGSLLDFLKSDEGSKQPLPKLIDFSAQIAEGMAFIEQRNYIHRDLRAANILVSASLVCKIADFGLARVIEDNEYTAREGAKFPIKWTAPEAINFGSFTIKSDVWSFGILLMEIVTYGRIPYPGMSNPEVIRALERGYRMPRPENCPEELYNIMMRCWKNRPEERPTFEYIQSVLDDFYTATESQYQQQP

In the case of `CCCN1CCC=C(c2ccc(Nc3nc(Nc4ccccc4C(N)=O)c4cc[nH]c4n3)c(C)c2)C1`, the inhibition was 7.24% in [1]; 7.82% in experiment [2]; 16.3% in experiment [3]; 97.6% in experiment [4]; 99.2% in experiment [5]; 84% in experiment [6]. Also, the inhibition in [7] was 90.1%; in experiment [8], 23.2%; in [9], 70.8%; in experiment [10], 1.99%; in [11], 7.61%; in [12] it was 2.14%. Further, the inhibition in experiment [13] was 3.46%; in experiment [14], 2.19%; in experiment [15], 2.74%; in [16] it was -1.04%; in [17], 0.49%; in [18] it was 0.98%. The figures for the inhibition in experiment [19] and in experiment [20] were 17.7% and 4.24%, respectively.
Regarding `CS(=O)(=O)Nc1ccc(N/C=C2\C(=O)Nc3ccccc32)cc1`, the inhibition was 4.85% in experiment [1]; -0.18% in experiment [2]; 14.1% in experiment [3]; -1.54% in experiment [4]; 5.77% in experiment [5]; -0.48% in [6]. The inhibition is 8.57% in experiment [7]; -3.26% in [8]; -1.01% in experiment [9]; -0.24% in experiment [10]; 3.61% in experiment [11]; 0.26% in experiment [12]. The inhibition was 5.33% in experiment [13]; -0.93% in [14]; 1.03% in [15]; 0.43% in experiment [16]; 8.16% in [17]; 6.66% in experiment [18]. In addition, the inhibition in experiment [19] amounted to 46.7%; in experiment [20], 17.6%.
For `c1cnn2ncc(-c3ccnc(Nc4ccc5c(c4)OCCO5)n3)c2c1`, the inhibition in [1] was determined as 8.63%; in [2], 6.09%; in experiment [3] it was 16.8%; in experiment [4], 15%; in experiment [5], 56.6%; in [6], 12.7%. The inhibition in [7] is 58.5%; in experiment [8], 5.36%; in experiment [9], 15.2%; in experiment [10], 1.86%; in experiment [11], 5.82%; in experiment [12], 8.27%. Also, the inhibition in [13] amounted to 19.7%; in experiment [14] it was 2.1%; in experiment [15], 20.6%; in [16], 1.94%; in experiment [17] it was 46%; in experiment [18], 9.54%. The inhibition in experiment [19] turned out to be 37.4%; in [20], 95%.
Regarding `COc1cc2ncn(-c3cc(O[C@@H](C)c4ccccc4Cl)c(C(N)=O)s3)c2cc1OC`, the inhibition was 27.5% in experiment [1]; 10.8% in experiment [2]; 43.3% in experiment [3]; -0.08% in [4]; 2.3% in [5]; 1.26% in experiment [6]. The inhibition in [7] turned out to be 3.04%; in experiment [8], 3.27%; in experiment [9] it was 3.99%; in experiment [10] it was 0.13%; in [11], 3.19%; in experiment [12], 0.34%. Also, the inhibition is 3.27% in experiment [13]; 2.38% in experiment [14]; 1.08% in experiment [15]; -3.05% in experiment [16]; 1.97% in [17]; 18% in experiment [18]. Further, the results for the inhibition in experiment [19] and in [20] were 67.7% and 4.65%, respectively.
With `Nc1ncnc2occ(-c3ccc(NC(=O)Nc4cccc(C(F)(F)F)c4)cc3)c12`, the inhibition in experiment [1] was 19.9%; in experiment [2] it was 12%; in [3], 48.8%; in [4], 14.6%; in [5], 15.5%; in [6], 3.28%. The inhibition in experiment [7] was found to be 10.5%; in experiment [8], 2.2%; in experiment [9], 5.07%; in experiment [10], 0.99%; in [11], 12.3%; in experiment [12], 0.84%. Moreover, the inhibition is 11.8% in experiment [13]; 1.98% in experiment [14]; 9.83% in experiment [15]; -4.17% in [16]; -2.01% in experiment [17]; 73.5% in experiment [18]. The figures for the inhibition in [19] and in experiment [20] were 77.3% and 94.9%, respectively.
In the case of `CS(=O)(=O)CCNCc1ccc(-c2ccc3ncnc(Nc4ccc(OCc5ccccc5)c(Cl)c4)c3c2)o1`, the inhibition in experiment [1] was 9.03%; in experiment [2], 1.16%; in experiment [3], 5.85%; in experiment [4], 5.19%; in experiment [5], -0.77%; in [6], 1.79%. Also, the inhibition in experiment [7] was 1.45%; in experiment [8], -1.48%; in [9], -1.47%; in experiment [10], -0.01%; in experiment [11] it was 1.43%; in experiment [12], -0.15%. Further, the inhibition was 1.78% in experiment [13]; -0.29% in [14]; 1.05% in experiment [15]; 0.91% in experiment [16]; 2.44% in experiment [17]; 6.23% in [18]. Moreover, the inhibition in [19] stood at 14.2%; in experiment [20] it was 2.73%.
